For 23 compounds, growth results are on record in PubChem BioAssay (NCI).

The assay relates to MDA-MB-468 breast. As to the kind of experiment: NCI-60 one-dose screen, 48 h (100 = growth as untreated, 0 = no growth, -100 = all killed). The following applies: 10 µM unless noted.

Each structure is given as a SMILES string. Values joined by “and” are separate entries in the source; they are usually repeats but may differ in a detail not shown here. Identical values can stand only once. This is part of a sample that, as a whole, favours compounds with a hit. Of some 83,000 tested, about 20% had one in any assay.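 Plates (96-well) were seeded with cells, treated with compound at one concentration, and incubated for 48 hours before percent growth was determined.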 A number with no mark means an inactive call. Active and inactive are the calls of the source. Rule for the calls: active = growth percent below 10; inactive = the rest.

On to `COc1cc2oc(-c3cccc(C(=O)Nc4ccc(Br)cc4)c3)cc(=O)c2c(OC)c1OC`, for which the growth was 64.3%.

With `CCN1CCC[C@H]1c1cc(O)c2c(c1OC)C[C@H]1C[C@H]3[C@H](N)C(=O)C(C(N)=O)=C(O)[C@@]3(O)C(=O)C1=C2O`, the growth is -18.7% (active). As for `Cc1c2cc[nH]c(=O)c2c(C)c2c1[nH]c1cc(OCCN3CCN(C)CC3)ccc12`, the growth was -12.4% (active). Regarding `CCc1nc(N)nc(N)c1-c1ccc(Cl)cc1`, the growth is 62.5%. For `C=CC[N+]1(CCO)CCN=C1CCCCCCCCCCCCC` (stereo not drawn), the growth is -78.3% (active). Next, `CCCCN(CCCC)C(=O)CC`: 113%; `COC(=O)[C@@H]1CCCN1C(=O)[C@H]1CCCN1C(=O)[C@@H](Cc1c[nH]c2ccccc12)NC(=S)Nc1cc(C(F)(F)F)cc(C(F)(F)F)c1`: 29.2%; `COc1ccc(/C(=C/c2cc(OC)c(OC)cc2[N+](=O)[O-])C(=O)O)cc1`: 111%. For `N=C1S/C(=C/c2ccc(-c3ccc4c(c3)C(=O)NC4=O)o2)C(=O)N1c1ccc(Br)cc1`, the growth is 51.6%. For `CC(C)c1ccc(-c2cnc3nonc3n2)cc1`, the growth was 21%. Take `O=C(Nc1cccc(Oc2nnc(Cl)c3ccccc23)c1)Nc1ccc(Cl)c(C(F)(F)F)c1`: the growth is -44.8% (active). Consider `O=C(N/N=C\c1ccc(Cl)cc1Cl)c1ccncc1`, for which the growth was 110%. Take `CCCCN(C=S)CCCC`: the growth is 101%. Take `NS(=O)(=O)c1cc(Br)c2c(c1)S(=O)(=O)NCN2`: the growth is 126%. Take `O=S(=O)(NCCNc1cc(-c2c(-c3cccc(O)c3)nc3sccn23)ccn1)c1ccc(Cl)cc1`: the growth is 51.5%.

Take `COc1cc(NC(=O)c2cncnc2Nc2ccc3c(ccn3Cc3cccc(F)c3)c2)cc(OC)c1`: the growth is 42.8%.

As for `Cc1ccc(-c2cn(C/C=C3\C=CN(S(=O)(=O)c4ccccc4)CC3)nn2)cc1`, the growth is 86.8%.

`CCCNC(=O)Oc1ccc(/C(=C(/CC)Cc2ccccc2)c2ccc(OCCN(CC)CC)cc2)cc1`: the growth was 68.6%. In the case of `CCc1ccc(C(=Nc2ccc(N(C)C(=O)CN3CCN(C)CC3)cc2)c2c(O)[nH]c3ccc(C(=O)OC)cc23)cc1` it was -75.6% (active). Turning to `CCOC(=O)Nc1ccc2c(c1)/C(=N\NC(N)=S)c1ccccc1-2`, the growth was 55.3% and 75.3%. On to `Oc1ccc(Cc2ccccc2Cl)c(O)c1`, for which the growth was 98.4%. Turning to `O=C1NC(=O)c2c1c1c3ccccc3[nH]c1c1oc3cc(Br)ccc3c21`, the growth was 62.6%.

Turning to `CN1CCN(Cc2ccc(NC(=O)c3[nH]ncc3Nc3ccnc4ccnn34)cc2)CC1`, the growth was 65.6%.
